A short description of assay [1]: binders of probe aFSTL3 on microarray, primary screen, stem cell growth factor project, biochemical, small-molecule microarray, fluorescence 635/667 (AID 1064).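 Further: measures binding of the biotinylated anti-FSTL3 antibody to printed compounds.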 To be noted: higher = more signal.
The nature of assay [2]: binders from COS7 lysate, DM2A8 probe, primary screen, torsin A project, cell lysate, small-molecule microarray, fluorescence 635/667 (AID 1065). To be noted: higher = more signal, COS7 lysate expressing mutant human TOR1A.
Assay [3] can be described thus: binders of probe aFGF2 on microarray, primary screen, stem cell growth factor project, biochemical, small-molecule microarray, fluorescence 635/667 (AID 1067).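 Further: measures binding of biotinylated aFGF2 protein to printed compounds on slides; z-score merges feature fluorescence and signal-to-noise across triplicate slides.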 To be noted: higher = more signal.
A short description of assay [4]: binders of probe aFGF10 on microarray, primary screen, stem cell growth factor project, biochemical, small-molecule microarray, fluorescence 635/667 (AID 1071).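 Further: score merges 667 nm spot intensity and signal to noise from triplicate slides.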 To be noted: higher = more signal.
Assay [5] addresses Neurogenic locus notch homolog protein 2 (Homo sapiens) (UniProt Q04721). In words: Notch2 binders on small-molecule microarrays, primary screen, biochemical, small-molecule microarray, 635 nm fluorescence, stem cell growth factors (AID 1073). To be noted: Notch2 binding, higher = more signal.
The target of assay [6] is Pro-neuregulin-1, membrane-bound isoform (Homo sapiens) (UniProt Q02297). The assay is described as follows: NRG1 binders on small-molecule microarrays, primary screen, psychiatric disease protein project, biochemical, small-molecule microarray, fluorescence 635/667 (AID 1075).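 Further: score combines 667 nm spot fluorescence with signal to noise.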 To be noted: NRG1 binding, 635 nm fluorescence, higher = more signal.
Assay [7] has as its system Neuregulin-1 EGF-like domain. The assay is described as follows: binders of neuregulin-1 EGF-like domain, primary screen, biochemical, small-molecule microarray, 635 nm fluorescence (AID 1081).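 Further: binding of the protein to compounds printed on small-molecule microarray slides.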 To be noted: small-molecule microarray binding, higher = more signal.
The nature of assay [8]: FRG1 promoter luciferase signal modulators, primary screen, FRG1 inhibition for FSHD, cell-based, C2C12 myotubes, firefly/Renilla luciferase, luminescence (AID 1084). To be noted: higher = more signal, called active from +8 up or from −8 down.
Assay [9] can be described thus: binders of probe aFST on microarray, primary screen, stem cell growth factor project, biochemical, small-molecule microarray, fluorescence 635/667 (AID 1086).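 Further: score merges 667 nm fluorescence with signal-to-noise of each printed compound spot.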 To be noted: higher = more signal.
A short description of assay [10]: binders of probe aHhip on microarray, primary screen, stem cell growth factor project, biochemical, small-molecule microarray, fluorescence 635/667 (AID 1087).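 Further: score merges spot fluorescence at 667nm with spot signal to noise ratio.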 To be noted: higher = more signal.
Assay [11] deals with PRMT1 (protein arginine N-methyltransferase 1). In words: PRMT1 binders on small-molecule microarrays, primary screen, biochemical, small-molecule microarray, 635 nm fluorescence (AID 1088).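 Further: binding of Prmt1 protein to compounds spotted on small-molecule microarray slides.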 To be noted: small-molecule microarray binding, higher = more signal.
Assay [12] is described as follows: yeast growth modulation, basal conditions, primary screen, YJM789 clinical isolate, OD600, 24 h (AID 1089).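 Further: growth of clinical yeast isolate S. cerevisiae YJM 789 seeded 1000 cells per well; test concentration not given here.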 To be noted: S. cerevisiae YJM789 growth, higher = more signal, called active from +8 up or from −8 down.
Assay [13] is described as follows: fission yeast growth modulation, primary screen, strain 972, OD600, 24 h, no modulator (AID 1090).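 Further: basal condition with compound alone and no growth modifier present; test concentration not given here.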 To be noted: S. pombe 972 growth, higher = more signal, called active from +8 up or from −8 down.
Assay [14] in a line: S. cerevisiae growth modulation with rapamycin, primary screen, strain BY4716, OD600, 96 h (AID 1091). Further: test concentration not given here. To be noted: higher = more signal, called active from +8 up or from −8 down.
Assay [15] has as its target Torsin-1A-interacting protein 2 (Homo sapiens) (UniProt Q8NFQ8). The assay is described as follows: LULL1 binders on small-molecule microarray, primary screen, cell lysate, human LULL1 lysate, 635/667 nm fluorescence (AID 1092).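 Further: probe is lysate of COS7 cells overexpressing human LULL1; score merges per-feature 667 nm fluorescence with signal-to-noise.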 To be noted: hLULL1 lysate binding, 635 nm fluorescence, higher = more signal.
A short description of assay [16]: E. coli growth modulation, two-sided OD650, primary screen, E. coli filamentation project, strain DRC41, 24 h (AID 1093).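 Further: MC1000 strain lacking acrAB efflux and sulA so SOS filamentation is blocked; test concentration not given here.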 To be noted: OD650, 24 h, higher = more signal, called active from +8 up or from −8 down.
Assay [17] can be described thus: small-molecule microarray binders of probe aLefty2, primary screen, biochemical, biotinylated probe, 635/667 nm fluorescence (AID 1094).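 Further: score merges spot fluorescence near 667 nm with spot signal-to-noise ratio.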 To be noted: higher = more signal.
Assay [18] concerns Noggin (protein binding on small-molecule microarray). The assay is described as follows: Noggin binders on small-molecule microarray, primary screen, biochemical, 635/667 nm fluorescence (AID 1095).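 Further: score merges 667 nm feature fluorescence with signal to noise over triplicate slides.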 To be noted: 635 nm fluorescence, higher = more signal.
Assay [19] has as its target Neurogenic locus notch homolog protein 3 (Homo sapiens) (UniProt Q9UM47). The assay is described as follows: NOTCH3 binders on small-molecule microarray, primary screen, biochemical, 635/667 nm fluorescence (AID 1096). To be noted: NOTCH3 binding, 635 nm fluorescence, higher = more signal.
A short description of assay [20]: small-molecule microarray binders of probe aEGFR, primary screen, biochemical, biotinylated probe, 635/667 nm fluorescence (AID 1097).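 Further: probe is a biotinylated anti-EGFR antibody binding compounds printed on slides; score combines fluorescence near 667 nm and signal to noise of each spot.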 To be noted: higher = more signal.

Each structure is given as a SMILES string. Active and inactive are the calls of the source.

Sequence of Neurogenic locus notch homolog protein 2 (Homo sapiens) (Q04721 whole entry, looked up, canonical isoform): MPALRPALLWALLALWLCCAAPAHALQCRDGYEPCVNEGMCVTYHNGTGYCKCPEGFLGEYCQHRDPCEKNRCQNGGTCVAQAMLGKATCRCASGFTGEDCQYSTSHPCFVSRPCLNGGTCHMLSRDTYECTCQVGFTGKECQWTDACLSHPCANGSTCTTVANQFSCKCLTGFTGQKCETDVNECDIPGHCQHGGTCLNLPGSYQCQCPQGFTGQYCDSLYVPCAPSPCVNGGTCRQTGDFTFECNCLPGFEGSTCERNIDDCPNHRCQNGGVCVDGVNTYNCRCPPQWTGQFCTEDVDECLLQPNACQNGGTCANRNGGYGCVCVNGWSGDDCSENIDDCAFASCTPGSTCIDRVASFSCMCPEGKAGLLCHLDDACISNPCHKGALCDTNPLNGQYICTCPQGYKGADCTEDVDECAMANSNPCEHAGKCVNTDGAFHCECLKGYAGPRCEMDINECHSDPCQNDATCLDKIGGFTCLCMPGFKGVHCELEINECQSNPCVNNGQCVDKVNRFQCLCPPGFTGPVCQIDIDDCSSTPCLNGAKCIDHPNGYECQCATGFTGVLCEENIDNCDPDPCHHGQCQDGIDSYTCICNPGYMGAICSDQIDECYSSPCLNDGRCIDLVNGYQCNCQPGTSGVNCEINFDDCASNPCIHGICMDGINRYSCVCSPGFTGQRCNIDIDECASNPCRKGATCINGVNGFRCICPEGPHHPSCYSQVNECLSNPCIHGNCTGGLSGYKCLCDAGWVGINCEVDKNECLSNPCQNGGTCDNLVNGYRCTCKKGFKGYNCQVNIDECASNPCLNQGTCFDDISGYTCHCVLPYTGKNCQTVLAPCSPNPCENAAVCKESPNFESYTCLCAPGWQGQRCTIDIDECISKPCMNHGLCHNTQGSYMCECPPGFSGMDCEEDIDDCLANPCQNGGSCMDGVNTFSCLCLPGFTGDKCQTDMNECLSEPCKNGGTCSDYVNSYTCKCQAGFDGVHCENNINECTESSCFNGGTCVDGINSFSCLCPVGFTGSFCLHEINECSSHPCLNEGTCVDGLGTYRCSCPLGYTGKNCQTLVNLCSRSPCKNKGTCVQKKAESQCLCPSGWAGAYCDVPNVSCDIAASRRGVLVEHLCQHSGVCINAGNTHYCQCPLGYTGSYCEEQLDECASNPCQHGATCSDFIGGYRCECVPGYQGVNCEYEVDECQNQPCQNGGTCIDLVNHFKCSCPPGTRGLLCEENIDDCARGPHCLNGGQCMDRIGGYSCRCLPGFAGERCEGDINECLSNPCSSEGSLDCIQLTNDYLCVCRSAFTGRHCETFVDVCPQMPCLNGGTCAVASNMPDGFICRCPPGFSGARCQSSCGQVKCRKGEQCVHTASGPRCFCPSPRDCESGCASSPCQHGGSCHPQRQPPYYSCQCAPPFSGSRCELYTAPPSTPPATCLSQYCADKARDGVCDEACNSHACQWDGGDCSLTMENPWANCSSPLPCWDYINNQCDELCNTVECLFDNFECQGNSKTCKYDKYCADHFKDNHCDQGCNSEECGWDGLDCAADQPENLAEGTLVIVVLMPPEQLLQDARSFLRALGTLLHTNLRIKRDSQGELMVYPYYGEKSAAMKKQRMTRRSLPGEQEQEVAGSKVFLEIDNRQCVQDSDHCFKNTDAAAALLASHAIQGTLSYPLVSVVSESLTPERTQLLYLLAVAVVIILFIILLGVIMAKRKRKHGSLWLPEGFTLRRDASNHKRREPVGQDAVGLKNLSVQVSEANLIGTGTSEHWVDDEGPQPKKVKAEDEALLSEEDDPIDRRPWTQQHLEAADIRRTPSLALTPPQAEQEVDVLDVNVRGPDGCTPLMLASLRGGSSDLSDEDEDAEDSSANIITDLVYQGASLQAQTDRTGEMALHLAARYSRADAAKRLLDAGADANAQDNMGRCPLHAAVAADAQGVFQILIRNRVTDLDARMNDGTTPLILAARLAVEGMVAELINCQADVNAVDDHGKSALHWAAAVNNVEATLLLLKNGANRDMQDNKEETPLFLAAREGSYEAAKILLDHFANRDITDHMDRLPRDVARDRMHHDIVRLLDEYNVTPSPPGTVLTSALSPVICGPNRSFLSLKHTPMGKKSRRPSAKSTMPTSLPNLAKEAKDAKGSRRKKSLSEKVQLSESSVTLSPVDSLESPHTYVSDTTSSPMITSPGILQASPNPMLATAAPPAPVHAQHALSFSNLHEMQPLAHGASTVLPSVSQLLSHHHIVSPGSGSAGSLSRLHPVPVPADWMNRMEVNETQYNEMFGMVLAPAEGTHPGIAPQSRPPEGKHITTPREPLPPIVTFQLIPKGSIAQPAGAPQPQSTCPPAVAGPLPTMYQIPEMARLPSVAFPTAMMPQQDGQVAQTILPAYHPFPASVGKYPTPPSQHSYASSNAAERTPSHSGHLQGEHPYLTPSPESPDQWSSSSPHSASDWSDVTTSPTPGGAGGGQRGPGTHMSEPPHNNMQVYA
Sequence of Torsin-1A-interacting protein 2 (Homo sapiens) (Q8NFQ8 whole entry, looked up): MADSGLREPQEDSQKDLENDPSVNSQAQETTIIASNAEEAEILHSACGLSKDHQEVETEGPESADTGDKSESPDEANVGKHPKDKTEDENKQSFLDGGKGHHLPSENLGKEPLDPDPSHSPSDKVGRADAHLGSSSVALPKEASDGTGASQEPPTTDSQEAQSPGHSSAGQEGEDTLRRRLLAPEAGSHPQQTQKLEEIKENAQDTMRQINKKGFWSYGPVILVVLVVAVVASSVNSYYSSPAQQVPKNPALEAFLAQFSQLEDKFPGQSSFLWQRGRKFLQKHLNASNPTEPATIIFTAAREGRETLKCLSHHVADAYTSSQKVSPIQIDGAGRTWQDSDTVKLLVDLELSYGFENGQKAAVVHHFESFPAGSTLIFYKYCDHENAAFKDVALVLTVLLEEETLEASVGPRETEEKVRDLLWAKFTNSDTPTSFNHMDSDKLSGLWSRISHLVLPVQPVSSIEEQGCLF
Sequence of Pro-neuregulin-1, membrane-bound isoform (Homo sapiens) (Q02297 whole entry, looked up, the tested form may be a part, canonical isoform): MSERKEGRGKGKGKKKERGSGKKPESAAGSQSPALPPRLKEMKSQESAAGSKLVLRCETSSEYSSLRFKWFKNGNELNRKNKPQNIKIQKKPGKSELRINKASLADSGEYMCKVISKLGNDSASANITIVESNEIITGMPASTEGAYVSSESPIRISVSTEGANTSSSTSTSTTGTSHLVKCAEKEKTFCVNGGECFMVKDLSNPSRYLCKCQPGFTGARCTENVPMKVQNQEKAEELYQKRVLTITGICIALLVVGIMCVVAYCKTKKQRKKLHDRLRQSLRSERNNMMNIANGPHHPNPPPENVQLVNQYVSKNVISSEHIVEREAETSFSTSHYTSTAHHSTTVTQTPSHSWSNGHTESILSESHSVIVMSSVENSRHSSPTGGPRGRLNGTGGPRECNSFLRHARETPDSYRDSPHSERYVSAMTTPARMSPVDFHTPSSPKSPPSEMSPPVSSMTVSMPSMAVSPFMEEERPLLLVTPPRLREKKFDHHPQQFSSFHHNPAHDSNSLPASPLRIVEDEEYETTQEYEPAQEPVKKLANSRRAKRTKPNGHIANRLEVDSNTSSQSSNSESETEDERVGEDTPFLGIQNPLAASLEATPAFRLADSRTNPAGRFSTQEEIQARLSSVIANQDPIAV

For the compound `C=CCC(OC(C)=O)[C@@H]1[C@@H](N(Cc2cccc3ccccc23)C(=O)Cc2ccc(F)cc2)c2cc(OCCCO)ccc2N1C(=O)Cc1ccc(OC)cc1` (stereo not given in full), the composite z-score in [1] was -0.449; in assay [2], 0.202; in assay [3], -0.116; in assay [4], 0.493; in [5] it was -0.045; in assay [6] it was -0.418. Further, the composite z-score was -0.424 in assay [7]; 0.0417 in assay [9]; -0.191 in assay [10]; -0.151 in assay [11]; -0.0743 in assay [15]; -0.0137 in assay [17]. In addition, the composite z-score was 0.122 in [18], 0.159 in assay [19] and -0.309 in [20]. The z-score in assay [8] was -1.05 (inactive); in assay [12], -1.18 (inactive); in assay [13], 0.246 (inactive); in assay [14], -0.72 (inactive); in [16], 0.802 (inactive).

Consider `Cc1ccccc1C(O)C1C=CC2C(=O)N(Cc3ccccc3)C(=O)C2N1n1cnnc1` (stereo not given), for which the composite z-score in assay [1] was -0.281; in assay [2], 0.34; in [3] it was -0.0085; in [4] it was 0.304; in assay [5], 1.02; in assay [6], 1.03. Also, the composite z-score in assay [7] was determined as 0.92; in assay [9], 0.475; in [10], 0.0053; in assay [11], 0.601; in assay [15], 2.38; in assay [17], 0.0873. Also, the results for the composite z-score in assay [18], in assay [19] and in assay [20] were 0.162, 1.05 and 0.045, respectively. For the same compound, the z-score in assay [8] is 0.253 (inactive); in [12], -1.26 (inactive); in assay [13], 0.658 (inactive); in [14], -0.796 (inactive); in assay [16], -0.0518 (inactive).

As to `COCCOC(=O)N1C(=O)[C@@]2(c3cc(C#CCNC(N)=O)ccc31)[C@H](C(=O)N1CCCCCCC1)[C@H]1C(=O)O[C@H](c3ccccc3)[C@H](c3ccccc3)N1[C@@H]2c1ccc(OCCO)cc1`, the composite z-score in assay [1] was 1.03; in assay [2], 0.303; in [3] it was -0.0024; in [4], 0.578; in assay [5] it was 0.754; in assay [6], 0.446. Also, the composite z-score in [7] was determined as 0.0222; in [9] it was 0.7; in [10], 0.443; in assay [11], 0.543; in assay [15] it was 0.808; in assay [17], 0.239. The composite z-score in assay [18] worked out at 0.616; in assay [19] it was 1.07; in [20] it was 0.0126. Besides, the z-score was -0.557 (inactive) in assay [8]; 0.872 (inactive) in assay [12]; 0.642 (inactive) in [13]; 3.24 (inactive) in assay [14]; -0.299 (inactive) in [16].

For `CC1C=C(CCCO)C=C(C(=O)OCCS(C)(=O)=O)C(C(=O)OCCS(C)(=O)=O)=CN1Cc1cccc(OC(F)(F)F)c1` (stereo not given), the composite z-score in [1] is -0.228; in [2] it was 0.21; in assay [3] it was -0.0379; in assay [4] it was 0.203; in [5] it was 0.707; in assay [6], 2.08. In addition, the composite z-score in assay [7] is 1.14; in assay [9] it was 0.106; in assay [10] it was -0.0645; in [11], 0.482; in assay [15], 3.11; in assay [17], 0.0057. For the same compound, the composite z-score in [18] was 0.0266; in [19] it was 0.379; in assay [20], -0.0418. Also, the z-score in assay [8] was 0.416 (inactive); in [12], -1.27 (inactive); in assay [13] it was -2.49 (inactive); in [14], -0.0014 (inactive); in [16] it was -0.436 (inactive).

`CCCCCCCCCCC(O)C1C=CC2C(=O)NC(=O)C2N1Nc1ccccn1` (stereo not given): the composite z-score in [1] was 0.444; in assay [2], -1.14; in [3], -0.0899; in [4] it was -0.417; in [5] it was 0.439; in [6] it was 1. Moreover, the composite z-score in assay [7] is 0.852; in assay [9], 0.0124; in assay [10], -0.236; in assay [11], -0.19; in [15], 1.78; in assay [17], -0.0654. For the same compound, the composite z-score is -0.894 in assay [18], 0.243 in assay [19] and -0.14 in assay [20]. Besides, the z-score in assay [8] is 1.06 (inactive); in [12], -20 (active); in assay [13], -16.2 (active); in [14], -2.6 (inactive); in [16], -15.5 (active).

These data come from PubChem BioAssay.
